Results on 40 compounds are retold here after ChEMBL document CHEMBL3988442, “University of Dundee, Small-Polar-MMV Screening Library” (2021).

For the experiment, the target named is T1, Aspartate--tRNA(Asp/Asn) ligase (Mycobacterium tuberculosis (strain ATCC 25618 / H37Rv)) (UniProt P9WFW3).
T1 sequence (whole entry): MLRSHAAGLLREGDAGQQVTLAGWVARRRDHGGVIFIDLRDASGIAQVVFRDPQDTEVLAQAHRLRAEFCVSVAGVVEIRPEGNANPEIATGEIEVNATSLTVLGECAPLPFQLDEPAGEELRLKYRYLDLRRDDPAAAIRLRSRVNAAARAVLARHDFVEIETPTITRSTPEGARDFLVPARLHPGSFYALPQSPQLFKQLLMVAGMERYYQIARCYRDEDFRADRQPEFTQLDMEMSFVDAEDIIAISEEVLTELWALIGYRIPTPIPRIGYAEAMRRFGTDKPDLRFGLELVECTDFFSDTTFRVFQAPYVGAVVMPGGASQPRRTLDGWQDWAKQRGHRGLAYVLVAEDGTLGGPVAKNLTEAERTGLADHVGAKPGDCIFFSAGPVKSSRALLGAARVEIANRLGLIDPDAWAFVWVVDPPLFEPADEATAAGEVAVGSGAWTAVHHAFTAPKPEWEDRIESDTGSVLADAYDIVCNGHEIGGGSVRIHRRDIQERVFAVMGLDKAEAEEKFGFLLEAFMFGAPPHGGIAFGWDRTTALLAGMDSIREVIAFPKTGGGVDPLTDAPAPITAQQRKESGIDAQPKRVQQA
Kind of experiment: Assay for Asp RNA synthetase-1 from Mycobacterium tuberculosis. Format: functional. Conditions: 30 µM. On the set-up: scale not given: in the data most compounds retested in dose-response had high values.
In the case of `N#Cc1cccc(CS(=O)(=O)NCCC(O)c2ccccc2)c1` (stereo not given), the Percent Effect is -1.46%.

As to `CN(C)CCn1c(=O)oc2ccc(NC(=O)C3CCCO3)cc21` (stereo not given), the Percent Effect was -2.08%.

As for `C[S+]([O-])CCCNC(=O)c1cc(Br)c2c(c1)OCCO2` (stereo not given), the Percent Effect is -1.74%.

`Cc1nccn1CCC1CCCCN1Cc1ccc(N(C)C)nc1` (stereo not given): the Percent Effect turned out to be 2.17%.

Turning to `CC(C)SCC(=O)N1CCc2c(nc(N(C)C)nc2N(C)C)C1`, the Percent Effect is -3.12%.

For `Cc1ccn2cc(C(=O)N3CCCC3c3c(C)nn(C)c3C)nc2c1` (stereo not given), the Percent Effect was -1.79%.

For `CC(C)c1nccn1CCCNC(=O)c1ccc(N(C)C)nc1`, the Percent Effect was -2.17%.

On to `Cc1c[nH]c(CN(C)C(=O)c2cccc(CCC(C)(C)O)c2)n1`, for which the Percent Effect was -1%.

For the compound `CCS(=O)(=O)c1ccc(N2CCC(NC(C)=O)CC2)cc1`, the Percent Effect was 1.78%.

Consider `O=C(NCc1ccoc1)Nc1ccc(CN2CCOC2=O)cc1`, for which the Percent Effect is -3.73%.

As to `COc1cccc2c1OCC(CNC(=O)CCCN1CCOCC1)C2` (stereo not given), the Percent Effect came out at 4.84%.

With `Cc1nnsc1C(=O)N1CCC2(CC1)c1nc[nH]c1CCN2CC(C)C`, the Percent Effect was -1.53%.

For `NC(=O)C1CCCN1Cc1cccc(NC(=O)c2ccsc2)c1` (stereo not given), the Percent Effect came out at 2.98%.

Regarding `COc1ccc(-n2cnnc2SCCC#N)cn1`, the Percent Effect is -0.885%.

`O=C1NCCCCC1Sc1nnc(C2CC2)n1C1CC1` (stereo not given): the Percent Effect was -6.09%.

Take `Cn1nccc1C(=O)N1CCOC(Cc2cccc(C(F)(F)F)c2)C1` (stereo not given): the Percent Effect is -2.91%.

As to `CCCC(NC(=O)c1ccc(OC)cc1F)c1nnn[nH]1` (stereo not given), the Percent Effect was -1.41%.

`CSC(C)(C)CNC(=O)NCCC1CCN(C)CC1`: the Percent Effect is -1.57%.

Consider `CCCNC(=O)CCNC(=O)Cc1nc(-c2ccco2)oc1C`, for which the Percent Effect was determined as 2.08%.

Consider `Cc1nc(C(=O)N2CCC(Cc3cnc4[nH]ccc4c3)C2)co1` (stereo not given), for which the Percent Effect turned out to be 1.31%.

As to `O=C(NCCN1CCOCC1)NCc1ncc(-c2ccccc2)o1`, the Percent Effect is 1.62%.

Consider `CNC(=O)c1cccc(CNC(=O)C2CC(=O)N(CCN(C)C)C2)c1` (stereo not given), for which the Percent Effect is -2.01%.

Turning to `O=C1N(Cc2ccc(F)c(F)c2)CCCC12CCN(C1CCSCC1)C2` (stereo not given), the Percent Effect was -5.55%.

In the case of `Cc1nn(C)c(N(C)C)c1CNC1CCc2c(F)cccc21` (stereo not given), the Percent Effect was -3.35%.

Take `CN(Cc1ccccc1)C1(C(=O)O)Cc2ccccc2C1`: the Percent Effect is -1.53%.

For the compound `CNC(=O)c1cccc(NC(=O)CN2CCN(S(C)(=O)=O)CC2)c1`, the Percent Effect is -5.52%.

`c1ccc2c(N3CCCCC3Cn3cncn3)ncnc2c1` (stereo not given): the Percent Effect was found to be 0.172%.

`NC(=O)c1cc(C2CCCN(C(=O)CCc3cscn3)C2)n[nH]1` (stereo not given): the Percent Effect was -4.07%.

Turning to `Cc1ccc2ncnc(N3CCOCC3c3c(C)nn(C)c3C)c2c1` (stereo not given), the Percent Effect was -0.356%.

For the compound `O=S1(=O)C[C@@H]2[C@H](C1)N(Cc1cc(Cl)cc(Cl)c1)CCN2CC1CC1`, the Percent Effect is 0.655%.

As for `CC(C)(C)N1CC(C(=O)N2CCN(CCc3ccccc3)CC2)CC1=O` (stereo not given), the Percent Effect was determined as 0.448%.

For `CCN(C)c1ccc(C(=O)N(CCOC)Cc2ccccn2)cc1`, the Percent Effect came out at 2.13%.

Turning to `COc1cccc(CN(C)C(=O)CN2CCN(c3nccn3C)CC2)c1`, the Percent Effect is 2.95%.

With `O=C(NC1(c2nnn(Cc3ccncc3)n2)CCCC1)c1ccccc1`, the Percent Effect was -0.678%.

Consider `COC(=O)c1sccc1NC(=O)C1CCCN1C(=O)c1ccco1` (stereo not given), for which the Percent Effect was -0.808%.

`CCS(=O)(=O)N1CCC(c2nnc(CN3CCOCC3)n2C)CC1`: the Percent Effect is -1.39%.

Turning to `Cc1cc(C)n(CC(=O)N(C)Cc2csc(-c3cccs3)n2)c(=O)n1`, the Percent Effect is -0.356%.

On to `O=S(=O)(Cc1ccccc1F)NCCN1CCOCC1`, for which the Percent Effect was -2.93%.

With `COC(=O)Cn1c(=O)nc2n1C(=O)N(c1ccc(Cl)cc1)C2`, the Percent Effect came out at 1.73%.

With `CC(C)c1nccn1CCCNC(=O)c1ccc(-c2cncnc2)nc1`, the Percent Effect is -1.78%.
